Holding throughout (test): DAPPL (digital affinity profiling via proximity ligation, sequencing); 10 mM Tris-HCl pH 7.5, 50 mM NaCl, 1 mM DTT, 4% glycerol, room temperature, 30 min; GST-TFs on glutathione beads, 16-mer random dsDNA library, 0.1% formaldehyde crosslink after washing; high values mean tight binding
Common to all, as to details: protein: recombinant; tags: N-terminal GST; dsDNA, one strand shown

One experiment concerns the target ETV5 (Homo sapiens, UniProt P41161 1-510). The method, boiled down:
(§1)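 Binding signal is given per hexamer as its read frequency for a factor divided by its frequency in the tag-only sample. GST-fused human transcription factors were expressed in yeast, captured on glutathione beads, barcoded with DNA and pooled with that sample, then incubated with 200 nmole of a 16-mer random double-stranded DNA library in Tris/NaCl/DTT/glycerol buffer for 30 min at room temperature. The pools were then washed, crosslinked, proximity-ligated, amplified by PCR and sequenced on an Illumina NextSeq500.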

A further experiment has as its target T1, SPIC (Homo sapiens, UniProt Q8N5J4 1-248).
T1 sequence: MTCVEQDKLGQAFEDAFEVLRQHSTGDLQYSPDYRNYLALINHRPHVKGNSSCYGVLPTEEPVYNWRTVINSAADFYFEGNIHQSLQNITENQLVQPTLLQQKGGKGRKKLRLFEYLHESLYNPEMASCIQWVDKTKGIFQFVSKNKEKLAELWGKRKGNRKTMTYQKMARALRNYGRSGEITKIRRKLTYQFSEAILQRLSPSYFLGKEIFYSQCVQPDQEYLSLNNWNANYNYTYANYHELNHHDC
In a few lines: as §1

A further experiment addresses ELF4 (Homo sapiens, UniProt Q99607 1-663). In a few lines:
as §1

In another experiment the target is T2, ELK4 (Homo sapiens, UniProt P28324-2 1-405).
T2 sequence: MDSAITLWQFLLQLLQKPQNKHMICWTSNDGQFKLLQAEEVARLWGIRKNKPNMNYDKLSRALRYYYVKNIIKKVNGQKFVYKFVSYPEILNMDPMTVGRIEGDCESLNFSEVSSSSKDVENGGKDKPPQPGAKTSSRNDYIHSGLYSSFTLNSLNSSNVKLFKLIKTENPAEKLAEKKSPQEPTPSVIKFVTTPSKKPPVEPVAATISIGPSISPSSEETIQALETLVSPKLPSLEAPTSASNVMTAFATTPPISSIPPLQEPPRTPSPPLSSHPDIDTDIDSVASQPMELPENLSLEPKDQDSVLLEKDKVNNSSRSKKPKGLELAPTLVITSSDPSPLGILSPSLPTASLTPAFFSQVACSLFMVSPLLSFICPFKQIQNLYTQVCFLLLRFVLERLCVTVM
The method, boiled down: as §1

For another experiment, the target named is T3, ETV2 (Homo sapiens, UniProt O00321 1-342).
T3 sequence: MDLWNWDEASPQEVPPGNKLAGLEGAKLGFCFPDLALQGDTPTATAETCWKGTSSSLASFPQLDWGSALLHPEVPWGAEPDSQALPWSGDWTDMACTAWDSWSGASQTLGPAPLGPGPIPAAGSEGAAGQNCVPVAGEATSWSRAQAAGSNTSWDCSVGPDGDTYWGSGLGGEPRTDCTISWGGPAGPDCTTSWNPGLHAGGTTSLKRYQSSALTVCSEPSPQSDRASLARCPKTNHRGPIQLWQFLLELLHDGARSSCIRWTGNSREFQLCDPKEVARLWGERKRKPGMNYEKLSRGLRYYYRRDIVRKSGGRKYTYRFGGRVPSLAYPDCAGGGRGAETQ
The method, boiled down:
as §1

For a further experiment, the target named is T4, FEV (Homo sapiens, UniProt Q99581 1-238).
T4 sequence: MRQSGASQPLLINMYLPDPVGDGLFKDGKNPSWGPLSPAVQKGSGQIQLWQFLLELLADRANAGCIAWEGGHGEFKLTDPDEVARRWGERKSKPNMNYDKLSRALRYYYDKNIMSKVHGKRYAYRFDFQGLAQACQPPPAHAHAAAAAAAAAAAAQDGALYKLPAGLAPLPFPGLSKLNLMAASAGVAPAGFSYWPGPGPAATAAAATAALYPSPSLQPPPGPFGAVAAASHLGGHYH
In a few lines:
as §1

In the next experiment the target is T5, ELF3 (Homo sapiens, UniProt P78545 1-371).
T5 sequence: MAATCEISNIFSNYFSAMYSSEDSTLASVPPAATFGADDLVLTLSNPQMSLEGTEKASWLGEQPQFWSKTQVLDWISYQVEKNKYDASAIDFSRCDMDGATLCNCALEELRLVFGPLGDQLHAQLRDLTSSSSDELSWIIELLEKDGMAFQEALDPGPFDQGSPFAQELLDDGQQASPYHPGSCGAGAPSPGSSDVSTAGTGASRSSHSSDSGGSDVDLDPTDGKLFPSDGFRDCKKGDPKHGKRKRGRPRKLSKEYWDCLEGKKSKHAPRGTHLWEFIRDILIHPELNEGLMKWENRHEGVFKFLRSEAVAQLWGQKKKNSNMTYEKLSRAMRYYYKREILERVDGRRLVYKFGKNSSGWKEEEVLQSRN
In a few lines:
as §1

Another experiment has as its target CRX (Homo sapiens, UniProt O43186 1-299). In a few lines: as §1
Another experiment deals with ETV1 (Homo sapiens, UniProt P50549 1-477). In a few lines:
as §1

Sequence of ETV1 (P50549 whole entry): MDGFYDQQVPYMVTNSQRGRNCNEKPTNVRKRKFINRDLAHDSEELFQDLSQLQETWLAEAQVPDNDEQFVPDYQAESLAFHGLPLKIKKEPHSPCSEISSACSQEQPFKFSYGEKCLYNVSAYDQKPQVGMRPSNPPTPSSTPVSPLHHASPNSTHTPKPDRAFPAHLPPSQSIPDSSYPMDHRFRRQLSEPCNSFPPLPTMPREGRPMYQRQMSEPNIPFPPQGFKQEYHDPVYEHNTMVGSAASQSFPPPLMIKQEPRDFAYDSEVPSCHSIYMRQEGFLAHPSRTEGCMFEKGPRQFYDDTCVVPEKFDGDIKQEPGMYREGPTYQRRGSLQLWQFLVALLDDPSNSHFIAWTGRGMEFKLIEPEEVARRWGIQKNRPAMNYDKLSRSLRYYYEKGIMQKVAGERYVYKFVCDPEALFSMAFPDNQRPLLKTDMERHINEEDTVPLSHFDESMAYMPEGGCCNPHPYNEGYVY
Sequence of ELF4 (Q99607 whole entry): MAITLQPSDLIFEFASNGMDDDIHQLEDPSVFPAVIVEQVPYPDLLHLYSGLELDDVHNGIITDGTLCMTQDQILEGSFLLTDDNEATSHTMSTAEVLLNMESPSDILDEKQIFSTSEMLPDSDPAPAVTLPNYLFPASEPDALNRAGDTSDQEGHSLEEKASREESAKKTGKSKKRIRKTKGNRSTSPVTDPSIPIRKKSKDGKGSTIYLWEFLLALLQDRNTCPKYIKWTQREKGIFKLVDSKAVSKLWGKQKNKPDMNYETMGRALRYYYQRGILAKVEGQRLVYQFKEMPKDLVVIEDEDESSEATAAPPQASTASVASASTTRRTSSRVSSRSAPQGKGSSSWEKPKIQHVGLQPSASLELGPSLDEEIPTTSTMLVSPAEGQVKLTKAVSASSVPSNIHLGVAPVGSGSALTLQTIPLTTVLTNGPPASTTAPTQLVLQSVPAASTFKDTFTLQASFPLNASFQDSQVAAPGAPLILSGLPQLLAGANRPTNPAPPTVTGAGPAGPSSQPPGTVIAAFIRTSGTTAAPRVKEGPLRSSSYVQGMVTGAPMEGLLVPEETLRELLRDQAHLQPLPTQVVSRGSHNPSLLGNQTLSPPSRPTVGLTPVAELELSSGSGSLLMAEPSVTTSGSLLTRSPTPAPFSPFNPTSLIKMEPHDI
Sequence of ETV5 (P41161 whole entry, the tested form may be a part): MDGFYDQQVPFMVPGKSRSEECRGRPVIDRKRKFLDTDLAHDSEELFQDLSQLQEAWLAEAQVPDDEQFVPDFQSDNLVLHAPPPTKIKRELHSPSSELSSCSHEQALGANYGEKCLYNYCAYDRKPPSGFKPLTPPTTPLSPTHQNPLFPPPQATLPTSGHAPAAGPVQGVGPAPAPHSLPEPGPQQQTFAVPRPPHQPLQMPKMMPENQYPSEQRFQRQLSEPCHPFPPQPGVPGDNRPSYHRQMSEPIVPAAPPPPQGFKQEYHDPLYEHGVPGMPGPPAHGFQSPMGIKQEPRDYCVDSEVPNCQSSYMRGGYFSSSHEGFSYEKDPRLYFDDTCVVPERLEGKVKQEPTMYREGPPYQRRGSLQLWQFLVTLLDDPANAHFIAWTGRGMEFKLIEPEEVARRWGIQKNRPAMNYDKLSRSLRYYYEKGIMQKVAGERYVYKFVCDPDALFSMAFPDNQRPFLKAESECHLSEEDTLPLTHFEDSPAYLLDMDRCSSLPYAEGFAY
Sequence of CRX (O43186 whole entry): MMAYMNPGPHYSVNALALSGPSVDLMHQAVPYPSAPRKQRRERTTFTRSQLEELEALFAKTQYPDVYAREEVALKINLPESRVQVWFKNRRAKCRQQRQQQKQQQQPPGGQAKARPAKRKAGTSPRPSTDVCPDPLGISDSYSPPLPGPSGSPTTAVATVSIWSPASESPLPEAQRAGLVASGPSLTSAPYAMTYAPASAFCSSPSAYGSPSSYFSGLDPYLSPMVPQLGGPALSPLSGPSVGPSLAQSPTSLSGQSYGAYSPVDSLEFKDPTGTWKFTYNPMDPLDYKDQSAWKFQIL

Consider CATGGG, for which the binding signal with ETV5 is 1.01 fold enrichment (6-mer frequency, TF over GST control); with SPIC, 1.05 fold enrichment (6-mer frequency, TF over GST control); with ELF4 it was 1 fold enrichment (6-mer frequency, TF over GST control); with ELK4, 1.02 fold enrichment (6-mer frequency, TF over GST control); with ETV2, 1.04 fold enrichment (6-mer frequency, TF over GST control).

Turning to CCGCCA, the binding signal is 1.37 fold enrichment (6-mer frequency, TF over GST control) with FEV; 1.21 fold enrichment (6-mer frequency, TF over GST control) in the experiment with ETV5; 1.37 fold enrichment (6-mer frequency, TF over GST control) with SPIC; 1.45 fold enrichment (6-mer frequency, TF over GST control) with ELF4; 1.44 fold enrichment (6-mer frequency, TF over GST control) in the experiment with ELK4; 1.19 fold enrichment (6-mer frequency, TF over GST control) with ETV2. Besides, the binding signal with ELF3 is 1.48 fold enrichment (6-mer frequency, TF over GST control); with CRX it was 1.02 fold enrichment (6-mer frequency, TF over GST control); in the experiment with ETV1 it was 1.32 fold enrichment (6-mer frequency, TF over GST control).

As to GGATAT, the binding signal with FEV was 3.83 fold enrichment (6-mer frequency, TF over GST control); with ETV5, 1.71 fold enrichment (6-mer frequency, TF over GST control); with SPIC it was 1.53 fold enrichment (6-mer frequency, TF over GST control); in the experiment with ELF4, 1.38 fold enrichment (6-mer frequency, TF over GST control); in the experiment with ELK4 it was 1.48 fold enrichment (6-mer frequency, TF over GST control); in the experiment with ETV2 it was 1.55 fold enrichment (6-mer frequency, TF over GST control). In addition, the binding signal is 1.78 fold enrichment (6-mer frequency, TF over GST control) in the experiment with ELF3; 1.09 fold enrichment (6-mer frequency, TF over GST control) with CRX; 1.62 fold enrichment (6-mer frequency, TF over GST control) in the experiment with ETV1.

As for CCTACC, the binding signal with FEV was 1.29 fold enrichment (6-mer frequency, TF over GST control); with ETV5, 1.35 fold enrichment (6-mer frequency, TF over GST control); with SPIC it was 1.36 fold enrichment (6-mer frequency, TF over GST control); with ELF4 it was 1.4 fold enrichment (6-mer frequency, TF over GST control); with ELK4, 1.22 fold enrichment (6-mer frequency, TF over GST control); with ETV2 it was 1.38 fold enrichment (6-mer frequency, TF over GST control). Also, the binding signal with ELF3 was 1.1 fold enrichment (6-mer frequency, TF over GST control); in the experiment with CRX, 1.07 fold enrichment (6-mer frequency, TF over GST control); with ETV1, 1.47 fold enrichment (6-mer frequency, TF over GST control).

For CCTCGG, the binding signal with FEV is 1.07 fold enrichment (6-mer frequency, TF over GST control); with ETV5, 1.2 fold enrichment (6-mer frequency, TF over GST control); with SPIC, 1.1 fold enrichment (6-mer frequency, TF over GST control); in the experiment with ELF4, 1.25 fold enrichment (6-mer frequency, TF over GST control); with ELK4, 1.24 fold enrichment (6-mer frequency, TF over GST control); with ETV2, 1.24 fold enrichment (6-mer frequency, TF over GST control). Besides, the binding signal in the experiment with ELF3 is 1.3 fold enrichment (6-mer frequency, TF over GST control); with CRX, 1.02 fold enrichment (6-mer frequency, TF over GST control); with ETV1 it was 1.28 fold enrichment (6-mer frequency, TF over GST control).

Regarding TCAATG, the binding signal with FEV was 1.03 fold enrichment (6-mer frequency, TF over GST control); in the experiment with ETV5, 1.02 fold enrichment (6-mer frequency, TF over GST control); with SPIC, 1.09 fold enrichment (6-mer frequency, TF over GST control); with ELF4, 1.06 fold enrichment (6-mer frequency, TF over GST control); with ELK4, 1.04 fold enrichment (6-mer frequency, TF over GST control); in the experiment with ETV2, 1.05 fold enrichment (6-mer frequency, TF over GST control). For the same sequence, the binding signal in the experiment with ELF3 is 1.03 fold enrichment (6-mer frequency, TF over GST control); with CRX, 1.02 fold enrichment (6-mer frequency, TF over GST control); with ETV1, 1.15 fold enrichment (6-mer frequency, TF over GST control).

Turning to AAGCGG, the binding signal with FEV is 1.12 fold enrichment (6-mer frequency, TF over GST control); with ETV5, 1.27 fold enrichment (6-mer frequency, TF over GST control); in the experiment with SPIC it was 1.31 fold enrichment (6-mer frequency, TF over GST control); in the experiment with ELF4 it was 1.01 fold enrichment (6-mer frequency, TF over GST control); with ELK4 it was 1.14 fold enrichment (6-mer frequency, TF over GST control); with ETV2 it was 1.19 fold enrichment (6-mer frequency, TF over GST control). Besides, the binding signal was 1.17 fold enrichment (6-mer frequency, TF over GST control) in the experiment with ELF3; 1.11 fold enrichment (6-mer frequency, TF over GST control) in the experiment with CRX; 1.1 fold enrichment (6-mer frequency, TF over GST control) with ETV1.
